# Source: PubChem BioAssay AID1259318 (Sanford-Burnham Center for Chemical Genomics, 2017)
# Among all 370,000 compounds or so, about 3,000 (0.81%) were called active.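 The calls were made as follows: active = activity above about 14% (limit read from the data; passing the limit was not always enough); inactive = the rest.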 The entries come from a sample that favours actives as a whole.
# Target: Nuclear receptor subfamily 1 group D member 1 (Homo sapiens) (UniProt P20393)
# Test: Rev-erbα–DNA interaction modulation – biochemical, FITC-DNA, fluorescence polarization, uHTS, primary screen (AID 1259318);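 also: 0% = DMSO wells with 35 nM protein and 100% = DMSO wells with 750 nM protein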
# Details: Rev-erbα–FITC-DNA binding, 90 min, at 10 µM, hits give high values
# Sequence of Nuclear receptor subfamily 1 group D member 1 (Homo sapiens) (P20393 whole entry, looked up): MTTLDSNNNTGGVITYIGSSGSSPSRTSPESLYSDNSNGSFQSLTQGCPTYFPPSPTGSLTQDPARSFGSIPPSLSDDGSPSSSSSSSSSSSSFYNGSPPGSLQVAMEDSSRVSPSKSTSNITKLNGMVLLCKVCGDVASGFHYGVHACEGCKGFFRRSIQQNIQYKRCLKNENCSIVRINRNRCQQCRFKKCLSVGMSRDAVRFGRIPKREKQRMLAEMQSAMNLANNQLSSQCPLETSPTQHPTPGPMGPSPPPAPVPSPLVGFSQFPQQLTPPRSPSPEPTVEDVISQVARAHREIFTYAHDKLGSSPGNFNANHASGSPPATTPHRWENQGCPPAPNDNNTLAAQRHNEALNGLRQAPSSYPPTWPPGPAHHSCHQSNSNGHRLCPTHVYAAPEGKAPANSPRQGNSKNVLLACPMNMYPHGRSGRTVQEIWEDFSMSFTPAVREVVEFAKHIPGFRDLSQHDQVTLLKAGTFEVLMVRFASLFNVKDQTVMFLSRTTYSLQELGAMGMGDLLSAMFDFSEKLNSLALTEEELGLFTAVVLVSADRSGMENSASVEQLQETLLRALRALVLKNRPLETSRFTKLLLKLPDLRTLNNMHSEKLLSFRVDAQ
row,SMILES,activity
1,O=C(Nn1cnc2ccccc2c1=O)c1ccc(F)cc1Cl,-3.38% (inactive)
2,N#C/C(=C\c1cccnc1)C(=O)Nc1ccc(SC(F)F)cc1,-6.19% (inactive)
3,COc1ccc(CN2[C@@H](CC(=O)O)c3cc(F)ccc3S2(=O)=O)cc1,1.62% (inactive)
4,NC(=O)c1ncn([C@@H]2O[C@H](C(=O)O)[C@@H](O)[C@H]2O)n1,-0.1% (inactive)
5,CC(=O)C1=C(C)N(Cc2ccccc2)C(=S)NC1c1cccc(Br)c1 (centres undefined),-3.28% (inactive)
6,N#Cc1c(-c2ccc(F)cc2)cc(C2CC2)nc1SCC(=O)c1cccs1,174% (active)
7,Cc1cc(/C=C(/C#N)C(=O)Nc2ccc(Cl)cc2)c(C)n1-c1cccnc1,23.3% (active)
8,Cc1ccc(N=C2NC(=O)c3cccc([N+](=O)[O-])c32)cc1,-0.93% (inactive)
9,Cc1cc(N/C=C\C(=O)c2ccc(Cl)c(Cl)c2)no1,24.8% (active)
10,CC1CC2C3CCC4=CC(=O)C=C[C@]4(C)[C@@]3(F)[C@@H](O)C[C@]2(C)[C@@]1(O)C(=O)CO (some centres undefined),0.08% (inactive)
11,CCC1(C)CC(=O)NC1=O (centres undefined),-6.13% (inactive)
12,COc1ccc(/C=C2\CC3(OC(C)=O)CCCN2C3)cc1 (centres undefined),1.87% (inactive)
13,N#Cc1ccc(OCCCN2CCC(C(O)(c3ccccc3)c3ccccc3)CC2)c(F)c1,2.99% (inactive)
14,CCOc1cc(-c2cc(-c3ccc(OC)cc3)nc(N)c2C#N)ccc1O,31.7% (active)
15,CC1(C)C(C=C(Cl)Cl)C1C(=O)N(Cc1ccc(Cl)cc1)C1CCS(=O)(=O)C1 (centres undefined),2.8% (inactive)
16,Cc1ccc(S(=O)(=O)c2c[nH]c3ccc(Cl)cc3c2=O)cc1,136% (active)
17,Cn1cnc([N+](=O)[O-])c1Sc1n[nH]c(N)n1,-0.66% (inactive)
18,COc1ccc(-n2c(COc3ccc(C)cc3)nnc2SCC(=O)Nc2ccc(Oc3ccccc3)cc2)cc1,-3.25% (inactive)
19,CCCC1O[C@@H]2CC3C4CCC5=CC(=O)C=CC5(C)C4[C@@H](O)CC3(C)[C@]2(C(=O)CO)O1 (some centres undefined),3.39% (inactive)
20,Cc1cc(NC(=O)CSc2nc(=O)cc(N)n2-c2ccc(F)cc2)no1,-4.08% (inactive)
21,COc1ccc(N(C(=O)c2snc(C(N)=O)c2N)C(C(=O)NC2CCCC2)c2ccco2)cc1OC (centres undefined),4.63% (inactive)

row,SMILES,activity
1,O=C1c2ccccc2C(Nc2ccc3c(c2)OCCO3)N1Cc1ccco1 (centres undefined),-1.18% (inactive)
2,CC[C@H](NC(=O)[C@H](Cc1ccccc1)NC(=O)[C@H]1O[C@@H](n2cnc3c(=O)[nH]c(N)nc32)[C@H](O)[C@@H]1O)c1ccccc1,1.57% (inactive)
3,CC(C)(C)c1ccc(C(=O)Nc2cc(Cl)c(Br)cc2C(=O)O)cc1,-8.64% (inactive)
4,Cc1cc(NC(=O)COc2ccccc2C#N)no1,5.64% (inactive)
5,Cc1ccc(S(=O)(=O)NCC(=O)N2CCN(c3ccccn3)CC2)cc1,-1.9% (inactive)
6,C[C@H]1O[C@@H](O[C@H]2[C@@H](O)C[C@H](O[C@H]3[C@@H](O)C[C@H](O[C@H]4CC[C@]5(C)C6C[C@@H](O)[C@]7(C)[C@@H](C8=CC(=O)OC8)CC[C@]7(O)C6CC[C@@H]5C4)O[C@@H]3C)O[C@@H]2C)C[C@H](O)[C@@H]1O (some centres undefined),2.73% (inactive)
7,Cc1ccc(N(CC(=O)Nc2cc(C)cc(C)c2)S(=O)(=O)c2cccc3nonc23)cc1,0.18% (inactive)
8,O=C1CC(C(=O)O)NC(=S)N1 (centres undefined),-0.01% (inactive)
9,COc1ccc(CCC(C)N2CCc3ccccc3C2)cc1 (centres undefined),1.36% (inactive)
10,CCN(CC(=O)Nc1c(F)cccc1F)C(=O)C1CCC1,-2.66% (inactive)
11,COc1cc(C(=O)N2CCOCC2)cc(OC)c1OC,-1.7% (inactive)
12,CCCCCn1nnnc1C1c2ccccc2C(=O)N1Cc1ccco1 (centres undefined),17.3% (active)
13,CCC[C@H]1C(=O)CC[C@@]23CCCN2C(=O)CCC[C@@H]13,-1.54% (inactive)
14,CCOC(=O)c1c(NC(=O)CCCN2CCOCC2)sc2c1CC(C)(C)OC2,2.68% (inactive)
15,O=C(CN1CCC(NC(=O)NCc2ccccc2)CC1)Nc1ccc2c(c1)OCCO2,-2.38% (inactive)
16,O=C1CC(c2cccc(F)c2)C2=C(CCCC2=O)N1 (centres undefined),1.68% (inactive)
17,COc1cc2c(cc1NC(=O)COC(=O)/C=C/c1ccccc1)oc1ccccc12,-1.34% (inactive)
18,COc1cc2c(cc1OC)[C@@H](Cc1cc(OC)c(OC)c(OC)c1)[N+](C)(CCCOC(=O)CC/C=C/CCC(=O)OCCC[N+]1(C)CCc3cc(OC)c(OC)cc3[C@H]1Cc1cc(OC)c(OC)c(OC)c1)CC2 (some centres undefined),4.74% (inactive)
19,Cc1ccc2nc(SCc3nnc(-c4ccccc4[N+](=O)[O-])o3)c(C#N)cc2c1,-0.86% (inactive)
20,CC1(C)NC(=O)N(CC(=O)Nc2cc(C(F)(F)F)cc(C(F)(F)F)c2)C1=O,3.72% (inactive)
21,CCOC(=O)C1=C(c2ccccc2)O/C(=C(/C(=O)OC)C(F)(F)F)S1,23.2% (active)

row,SMILES,activity
1,COc1ccc(-c2ccc3nnc(SCC(=O)Nc4ccc(NC(C)=O)cc4)n3n2)cc1,-7.04% (inactive)
2,COC(=O)[C@]1(C)N[C@H](CN(C)C(=O)c2ccc(C(C)(C)C)cc2)[C@@H]2C(=O)N(C)C(=O)[C@@H]21,-0.45% (inactive)
3,COc1ccc(-c2nnc3n2CCCCC3)cc1,-6.25% (inactive)
4,CC(Sc1nnnn1C)C(=O)NC(=O)NC1CCCCC1 (centres undefined),6.95% (inactive)
5,Cc1ccc2c(cnn2C(=O)CCC(=O)NC2CCCC2)c1,8.51% (inactive)
6,COc1ccccc1NC(=O)COC(=O)CNC(=O)C1CCCCC1,-2.69% (inactive)
7,CCCS(=O)(=O)NC(=O)C1(C)CCCN(C(=O)c2cccs2)C1 (centres undefined),-2.98% (inactive)
8,O=C(CSc1nc2ncccc2[nH]1)Nc1ccc2c(c1)OCCO2,-0.69% (inactive)
9,Cc1cc(Nc2cccc(C)c2C)n2ncnc2n1,0.88% (inactive)
10,Cc1cc(C)c2c(-c3ccc(F)cc3)c(C#N)c(=O)n(C)c2n1,56.8% (active)
11,Cc1ccc(CNC(=O)CC(NC(=O)c2ccccc2)c2ccccc2)cc1 (centres undefined),-3.7% (inactive)
12,Nc1nc2c(ncn2[C@@H]2O[C@H](C(=O)N[C@H](Cc3ccccc3)C(=O)NCC3CCCCC3)[C@@H](O)[C@H]2O)c(=O)[nH]1,2.3% (inactive)
13,COc1ccc(OCC(=O)Nc2cc(C)c(Cl)cc2OC)c([N+](=O)[O-])c1,1.26% (inactive)
14,Cc1cc(Br)cn2c(Cc3cccc(F)c3)c(-c3cccc(Br)c3)nc12,8.77% (inactive)
15,C=C(C)C1CC=C(C)/C(=N\NC(=O)CNc2ccccc2OC)C1 (centres undefined),28.5% (active)
16,CC(=O)C1(C)N(O)C(C)(C)C(c2cccs2)=[N+]1[O-] (centres undefined),-3.38% (inactive)
17,CCCn1c(SCC(=O)Nc2cccc(C(=O)OCC)c2)nnc1-c1ccoc1C,-3.66% (inactive)
18,CCC(C(=O)NC1CCCC1)N(C(=O)c1snc(C(N)=O)c1N)c1ccc2c(c1)OCCO2 (centres undefined),34.2% (active)
19,Clc1ccc(Cl)c(Oc2ccc(Oc3nc(Cl)ccc3Cl)cc2)n1,-2% (inactive)
20,COC(=O)C1=C(C)N(Cc2ccccc2C(F)(F)F)C(=NCc2ccc(OC)cc2)NC1c1cccc(C(F)(F)F)c1 (centres undefined),3.37% (inactive)
21,COc1ccc(-c2nnc3ccc(SCc4ccccc4)nn23)cc1,25.6% (active)

row,SMILES,activity
1,COc1ccc(CCNC(=O)CSc2nnc3ccc(-c4ccncc4)nn23)cc1,2.33% (inactive)
2,CCCCCCCCCCCCCCCC(=O)O[C@@H]1[C@@H](O)[C@@H](O)C([C@H](NC(=O)[C@@H]2C[C@@H](CCC)CN2C)[C@H](C)Cl)O[C@@H]1SC (some centres undefined),-0.49% (inactive)
3,CCCCCCSc1ccc(-c2nc3ccc(Cl)cn3c2NCc2ccccc2)cc1,24% (active)
4,COc1ccc(-c2c(C#Cc3ccsc3)c3cc(-c4ccc(CN5CCOCC5)cc4)ccc3n2C)cc1,3.65% (inactive)
5,O=C(Nc1cc(Cl)cc(Cl)c1)OCCN1CCCC12CCC(c1ccccc1)CC2 (centres undefined),-2.58% (inactive)
6,O=C(CSc1nc2[nH]c(=O)[nH]c(=O)c2s1)Nc1cccc(F)c1,-1.8% (inactive)
7,CCCCCCNC(=O)CSc1nccn1Cc1ccccc1,1.93% (inactive)
8,CCOC(=O)C1CCN(C(=O)CN2C(=O)NC(C)(c3ccc4cc(OC)ccc4c3)C2=O)CC1 (centres undefined),-4.48% (inactive)
9,CCC(C)NC(=O)c1cc(Cl)ccc1OC (centres undefined),-0.16% (inactive)
10,COc1cc(/C=C/C(=O)n2cnc3ccccc32)cc(OC)c1OC,11.5% (inactive)
11,Cc1c(C=O)c2ccccn2c1C(=O)c1ccncc1,-1.4% (inactive)
12,COc1cc(OC)cc(-c2c(C#Cc3ccsc3)c3cc(-c4ccc(SC)cc4)ccc3n2C)c1,34.1% (active)
13,O=C1CN(C(=O)COc2c(Cl)cccc2Cl)c2ccccc2N1,-1.39% (inactive)
14,Cc1nn2c(NCCN(C)C)c3c(nc2c1-c1ccccc1)CCC3,-0.8% (inactive)
15,O=C(CCc1nnc2ccc(NCc3ccccc3Cl)nn12)NCC1CCN(C2CCCC2)C1 (centres undefined),-21.6% (inactive)
16,COc1cc(Cl)c(C)cc1NC(=O)COC(=O)c1cc(SC)ccc1Cl,35.7% (active)
17,O=C(NCc1cccnc1)c1ccc(CS(=O)(=O)c2ccc(Br)cc2)o1,-2.47% (inactive)
18,C=CCNC(=O)CC12CC3CC(C1)CC(CC(=O)NCC=C)(C3)C2,27.5% (active)
19,O=C(COC(=O)c1cc([N+](=O)[O-])ccc1NCc1ccccc1)NC1CCCCC1,-4.56% (inactive)
20,COC(=O)Nc1ccc(S(=O)(=O)N(C)CC(F)(F)C(F)F)cc1,3.77% (inactive)
21,O=C(CN1CCCc2ccccc21)NCc1ccc(F)cc1,0.36% (inactive)
